# Screens as filed in PubChem.
# SARS PLpro yeast: inhibitors of SARS-CoV papain-like protease in yeast; S. cerevisiae expressing SARS-CoV PLpro, growth rescue; Potency, µM (doses to about 32.9 µM), for inactives: at the highest dose activity, positive = growth rescue, hits mostly activators; hit rate 0.19% among 330,000; calls by dose curve; further: 0% is about no effect; nearly all actives have a fitted effect of over 55% in size
# Pf growth 48h: inhibits P. falciparum growth in the first generation, 48 h; Potency, µM (doses to about 28.7 µM), for the others: at the highest dose activity change, negative = inhibition, hits mostly inhibitors; hit rate 5.9% among 310,000; AID 504832; P. falciparum luciferase growth in erythrocytes, 48 h; further: on the % scale 0 is the no-effect control and ±100 the full control effect
#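 Parasite viability was followed by luminescence of a genomically integrated firefly luciferase. Cultures held 0.1% parasitemia at 2% hematocrit (final), incubated under 5% CO2 at 37 C.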
# Pf growth 96h: P. falciparum growth inhibition at 96 hour, primary screen for plastid delayed-death inhibitors; P. falciparum luciferase reporter growth, 96 h; hit rate 6.9% among 320,000; Potency, µM (top dose mostly 28.7 µM), without a hit: at the top dose activity change, negative = inhibition, usual class: inhibitors; further: on the % scale 0 is the no-effect control and ±100 the full control effect
#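 P. falciparum expressing integrated firefly luciferase grown in erythrocytes (2% hematocrit, 0.05% parasitemia final) with compounds for 96 hours at 37 C, 5% CO2. Growth inhibition read as loss of luminescence after adding luciferase detection reagent.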
# Sm TGR inh: inhibitors of Schistosoma mansoni thioredoxin glutathione reductase | purified TGR, DTNB reduction, TNB absorbance 405 nm | Potency, µM (series often up to 114 µM), for inactives: top-dose activity change, negative = inhibition, hits mostly inhibitors | hit rate 3% among 360,000 | AID 485364 | Q962Y6; further: on the % scale 0 is the no-effect control and ±100 the full control effect; nearly all actives have a fitted effect of over 60% in size
#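 TGR 20 nM + NADPH 100 uM (dispensed conc.), cpd preinc 15 min RT; start with NADPH (500 uM addition) then DTNB (15 mM addition). Kinetic TNB absorbance, 405 nm filter. Four-parameter Hill fit across titration.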
# * marks the source's active call; other numbers are inactive results; ? = inconclusive; . = no result shown. This is a sample that favours compounds with a hit; in the whole collection about 12% have one here. Unless noted, the call rests on the fitted dose curve; in most records, active means well fitted curve in the direction sought with a large enough effect; inconclusive means small, poorly fitted or top-dose-only effect, or another doubt; inactive means no such curve, though single readings can be large; an effect the other way counts as inactive or inconclusive. Potency means the concentration at half of the fitted maximal effect.
SMILES,SARS PLpro yeast,Pf growth 48h,Pf growth 96h,Sm TGR inh
Cn1c2ccccc2c2cc([N+](=O)[O-])ccc21,-0.9%,19.8%,12.4%,-1.6%
COc1ccc(NC(=O)CCSc2nc(C)cs2)cc1,1.9%,84.4%,-3.0%,1.9%
CN(C1CCCCC1)S(=O)(=O)c1ccc(S(=O)(=O)N2CCCC2)cc1,-3.4%,?,1.65µM*,0.3%
COc1ccc(-n2nc3c(c2NC(=O)CBr)CSC3)cc1,-2.5%,-1.7%,-0.9%,39.8µM*
O=C(c1ccc(CS(=O)(=O)c2ccc(Br)cc2)o1)N1CCN(C2CCCCC2)CC1,-4.3%,.,24.2%,-5.2%
CCOc1ccc(S(=O)(=O)NCCC(=O)NCC(c2ccco2)N2CCCCC2)cc1 (centres undefined),-6.8%,?,?,-2.4%
CCOc1cc(N2CCOCC2)c(OCC)cc1NC(=O)c1cc(C)cc(C)c1,-0.7%,13.1µM*,?,7.2%
O=C(NCc1cccc(C(F)(F)F)c1)C1CCN(c2ncccn2)CC1,-5.6%,7.5%,21.7%,0.0%
N#Cc1ccsc1NC(=O)C1CCCN1S(=O)(=O)c1cccs1 (centres undefined),-1.6%,?,-15.5%,0.9%
Cc1cc(C)nc(NCCCc2ccccc2)n1,5.0%,-27.4%,13.1µM*,-1.4%
C/C(CC(=O)Nc1ccccn1)=N\NC(=O)C(=O)Nc1ccccc1C,-1.3%,-4.4%,1.85µM*,1.1%
CCOC(=O)Cc1cnc(NC(=O)Cn2nnc(-c3ccc(OCC)cc3)n2)s1,5.4%,0.0%,6.57µM*,2.8%
CCc1nc2sc3c(=O)[nH]cnc3c2c2c1CSC(C)(C)C2,-0.2%,-13.5%,?,35.5µM*
Cc1cc(C)c2nc(NC(=O)[C@@H](NC(=O)c3cccc(S(=O)(=O)N4CCOCC4)c3)C(C)C)sc2c1,1.3%,9.28µM*,6.57µM*,-8.3%
CCn1c(SC(C)C(=O)NCC2CCCO2)nc2scc(-c3ccccc3)c2c1=O (centres undefined),-1.5%,7.38µM*,2.94µM*,4.7%
COc1ccc(CN(C(=O)CNC(=O)c2ccco2)C(C(=O)NCC2CCCO2)c2ccccc2)cc1 (centres undefined),3.1%,-4.4%,2.33µM*,-2.5%
O=C(Nc1cc2c(cc1C(=O)c1cccc(Br)c1)OCCO2)c1ccccc1F,.,.,.,-5.3%
Cc1nc2c3ccccc3nc(NNC(=O)CCC(=O)N3CCCC(C)C3)n2n1 (centres undefined),1.4%,0.4%,9.28µM*,0.9%
C=CCn1c(O)c(N=Nc2ccccc2O)c2ccccc21,-1.4%,9.28µM*,62.2%,-32.4%
COc1ccccc1NC(=S)NNC(=O)c1cc(C)nn1C,3.2%,.,?,-29.7%
COc1ccccc1CNC(=O)c1c(-c2ccccc2Cl)noc1C,3.6%,10.4µM*,57.2%,-1.4%
CCc1noc(C)c1C(=O)Nc1nc(-c2cc(OC)ccc2OC)cs1,2.6%,?,?,-0.6%
COc1ccc(CNC(=O)c2cc(S(=O)(=O)N3CCCCC3)ccc2Cl)cc1OC,19.1%,.,.,.
C=CCSc1cc(C)nc2c(-c3ccccc3)c(C)nn12,1.2%,?,10.4µM*,-27.4%
Cc1cc(C)cc(-c2nnc(SCC(=O)Nc3cc(C)on3)o2)c1,-0.2%,3.5%,?,0.3%
SMILES,SARS PLpro yeast,Pf growth 48h,Pf growth 96h,Sm TGR inh
CCOC(=O)c1c(NC(=O)CSc2ncn[nH]2)sc(C(C)=O)c1C,-6.4%,-3.9%,0.4%,?
CN(Cc1cccc(F)c1)C(=O)CSc1nnnn1C1CC1,-0.6%,15.1%,99.2%,4.9%
NC(=O)N/N=C/c1ccc([N+](=O)[O-])o1,.,11.7µM*,5.36µM*,?
COC(=O)c1cn(C(=O)c2cc(Br)ccc2Cl)c2ccccc12,0.1%,?,68.2%,8.1%
CCC(C)C1NC(=S)N(C2CCCCC2)C1=O (centres undefined),-11.1%,?,?,16.0%
Cc1csc(NC(=O)Cc2ccc(Br)cc2)n1,-10.3%,32.9%,180.1%,23.5%
COc1ccccc1NC(=O)C(C)OC(=O)C1COc2ccccc2O1 (centres undefined),-12.3%,18.9%,-4.6%,4.6%
CCOc1ccccc1NC(=O)COC(=O)c1cccc(-c2ccc(OC(C)=O)cc2)c1,10.3%,9.28µM*,9.28µM*,1.6%
Cc1c(C(=O)N2CCc3ccccc32)oc2ccccc12,-16.2%,189.6%,7.6%,-10.3%
CCOC(=O)C1=C(C)Nc2sc(C(=O)c3ccc(F)cc3)c(N)c2C1c1ccc(C(=O)OC)cc1 (centres undefined),14.1%,7.38µM*,4.65µM*,-13.7%
CC(C)CN1CC(COCc2ccccc2)Oc2ccccc2S1(=O)=O (centres undefined),15.4%,.,.,.
O=[N+]([O-])c1cc(S(=O)(=O)N2CCCC2)ccc1O,11.3%,?,10.4%,2.6%
COc1cccc(CN(C(=O)/C=C/c2ccco2)C2CCS(=O)(=O)C2)c1 (centres undefined),-1.5%,6.2%,?,7.94µM*
N#CCC(=O)Nc1ccc(C(=O)OCC(=O)N=c2sccn2Cc2ccccc2Cl)cc1,2.5%,11.7µM*,?,-1.4%
CC(C)N1CC(O)=C(c2nc3ccccc3[nH]2)C1=N,1.3%,78.3%,17.7%,-3.7%
O=C(NCc1ccccn1)c1ccc(OC2CCN(Cc3ccc(F)cc3F)CC2)cc1,-2.8%,11.7µM*,-2.9%,-17.0%
CCc1cccc(OCC(=O)Nc2cc(S(=O)(=O)N3CCOCC3)ccc2N2CCCC2)c1,-0.9%,?,8.28µM*,-4.9%
COc1ccc(N2CCN(C(=O)c3ccccc3NS(=O)(=O)c3ccc(C)cc3)CC2)cc1,-0.4%,-29.8%,-20.9%,-19.5%
CCOC(=O)c1c(C)n(CCNC(C)=O)c2ccc(OC)cc12,-24.6%,10.5%,.,-1.4%
CCOC(=O)C1CCN(C(=O)C2CCCN2S(=O)(=O)c2ccc(Cl)cc2)CC1 (centres undefined),-3.3%,0.1%,10.4µM*,2.1%
COc1ccccc1NC(=O)N1CCN(c2ccc(F)cc2)CC1,1.4%,-20.6%,2.33µM*,-2.3%
CC1CN(c2nc3ccccn3c(=O)c2C=O)CC(C)O1 (centres undefined),0.1%,20.1%,11.7µM*,24.5%
Cc1c2cnn(CC(=O)NCc3ccc(F)cc3)c(=O)c2c(C)n1Cc1ccccc1Cl,.,.,.,-1.8%
O=C(CCC1CCCC1)N1CCc2c([nH]c3ccccc23)C1c1ccc(Cl)cc1 (centres undefined),.,.,.,14.0%
O=C(CCS(=O)(=O)c1ccc(Br)cc1)Nc1ccc2c(c1)OCO2,6.0%,0.6%,0.465µM*,39.8µM*
SMILES,SARS PLpro yeast,Pf growth 48h,Pf growth 96h,Sm TGR inh
CCOC(=O)C1CCCN(C2=NC(=O)/C(=C/c3ccc(OC)cc3OC)S2)C1 (centres undefined),-4.2%,6.57µM*,16.7%,3.8%
Cc1ccc(C(=O)NC(N2CCCC2)C(Cl)(Cl)Cl)cc1 (centres undefined),3.9%,2.9%,?,35.5µM*
Cc1cccc(N2CCN(CCCNc3ncnc4onc(-c5ccc(Cl)cc5)c34)CC2C)c1 (centres undefined),.,.,.,7.1%
COc1ccccc1/C=C1\CCC(C2CCCC2)C1=O (centres undefined),5.1%,57.1%,14.7µM*,-17.1%
COC(=O)C1=C(C)N(Cc2ccc(C)cc2)C(=O)/C1=C\c1ccc(O)c(OC)c1,3.1%,-6.4%,-24.6%,?
O=[N+]([O-])c1cccc(S(=O)(=O)Nc2cccc(-c3ccc(N4CCOCC4)nn3)c2)c1,2.0%,?,?,5.9%
COc1ccc(C[C@H]2CN3C(=NC[C@H]3C)N2CCNC(=O)c2ccc(C)c(Br)c2)cc1,-0.2%,-6.4%,3.7µM*,1.0%
